Source: PubChem BioAssay (The Scripps Research Institute Molecular Screening Center)
hgDAF-12 ag – hgDAF-12 agonism, primary luciferase screen; HEK293 GAL4-hgDAF12 UAS-luciferase reporter, agonist luminescence; normalized to butyrate control; activation, % at 6.8 µM; hit rate 1.8% among 370,000; AID 687014;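 active means activation above a cutoff set at the mean of all screened compounds plus 3 SD, cut at about 10% in these data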
ssDAF-12 act – activators of S. stercoralis DAF-12 nuclear receptor | HEK293 ssDAF-12/GRIP1 lit1-tk-luc reporter, luminescence; % of 3 µM dafachronic acid response | activation, % at 6.8 µM | hit rate 1% among 370,000 | AID 652126;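 active means activation above the mean over all tested compounds plus 3 SD, cut at about 0.9% in these data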
hcDAF12 agonist – activators of H. contortus DAF-12 nuclear receptor | HEK293 hcDAF-12 lit1-tk-luc reporter, luminescence; 0% DMSO, 100% Δ7-dafachronic acid | activation, % at 6.8 µM | hit rate 1.4% among 370,000;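 active means activation above the mean of all tested compounds plus 3 SD, cut at about 5.5% in these data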
DAX1 inh-1 – inhibitors of DAX1 repression of SF-1 activated StAR promoter; HEK293T StAR-luciferase reporter, SF-1/DAX-1 repression relief; inhibition, % at 6.8 µM; hit rate 1.1% among 370,000; AID 652010;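 active means inhibition above the mean over all tested compounds plus 3 SD, cut at about 3.6% in these data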;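 further: higher inhibition means more luminescence from relief of DAX-1 repression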
DAX1 inh-2 – NR0B1 (DAX1) inhibition; HEK293 Gal4-DAX1 luciferase reporter, luminescence; inhibition, % at 6.75 µM; hit rate 0.99% among 340,000; AID 504766;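 active means inhibition above the mean over all tested compounds plus 3 SD, cut at about 4.2% in these data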;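 further: inhibition shows as a rise in luminescence from relieved DAX1 repression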
Target sequence (P51843 207-470 limits assumed): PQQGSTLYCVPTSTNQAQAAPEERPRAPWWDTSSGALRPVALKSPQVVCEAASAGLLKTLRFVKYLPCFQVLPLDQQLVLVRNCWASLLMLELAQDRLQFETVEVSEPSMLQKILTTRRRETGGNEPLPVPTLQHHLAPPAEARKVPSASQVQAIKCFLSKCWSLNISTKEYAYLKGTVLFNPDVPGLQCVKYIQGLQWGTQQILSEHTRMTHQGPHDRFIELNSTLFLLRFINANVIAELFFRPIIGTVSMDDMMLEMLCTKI
DAX1 conf – confirmation of human DAX1 (NR0B1) inhibitors. inhibition, % at 6.8 µM. AID 652134. hit rate 87% among 2,400. shares compounds with DAX1 inh-1. HEK293T StAR-promoter luciferase reporter, SF-1/DAX-1 repression;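 active means inhibition above the average of every tested compound plus 3 SD, cut at about 3.8% in these data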;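 further: active compounds raise luminescence by relieving repression of the StAR reporter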
SF1 AF2mut Luc – nonselective inhibitor or artifact in SF-1 mutant DAX1 counter-screen | shares compounds with DAX1 inh-1 | inhibition, % at 6.8 µM | HEK293 StAR-luciferase, SF-1 AF2 mutant, luminescence | AID 652136 | hit rate 78% among 2,400;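 active means inhibition above the mean of all tested compounds plus 3 SD, cut at about 3% in these data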
LXRb hcDAF ctr – activates human LXR-beta, counter-screen for hcDAF-12 agonists | 3,400 tested, under 10 active | activation, % at 6.8 µM | shares compounds with hcDAF12 agonist | HEK293 Gal4-LXR tk-luc reporter, luminescence, 24 h; normalized: DMSO 0%, positive control 100%;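 active means mean percent activation of the reporter above a cutoff set as the average over tested compounds plus their standard deviation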
Target sequence (P55055 whole entry, looked up, the tested form may be a part): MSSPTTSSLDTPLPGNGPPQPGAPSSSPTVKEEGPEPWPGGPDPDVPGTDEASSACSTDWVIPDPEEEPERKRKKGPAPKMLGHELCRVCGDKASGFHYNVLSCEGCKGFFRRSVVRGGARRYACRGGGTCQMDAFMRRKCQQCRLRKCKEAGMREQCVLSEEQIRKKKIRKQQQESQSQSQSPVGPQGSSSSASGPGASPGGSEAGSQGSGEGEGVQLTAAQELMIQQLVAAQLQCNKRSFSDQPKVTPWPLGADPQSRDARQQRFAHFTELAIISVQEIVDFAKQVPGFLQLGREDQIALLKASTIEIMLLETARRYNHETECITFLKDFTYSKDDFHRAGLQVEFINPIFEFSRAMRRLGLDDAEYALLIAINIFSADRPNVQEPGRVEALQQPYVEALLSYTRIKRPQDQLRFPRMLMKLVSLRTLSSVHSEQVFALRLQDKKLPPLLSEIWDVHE
hcDAF12 ag – hcDAF-12 agonism, confirmation assay; hit rate 61% among 3,400; HEK293 hcDAF-12 lit1-tk-luc reporter, luminescence; % of Δ7-dafachronic acid response; shares compounds with hcDAF12 agonist; activation, % at 6.8 µM;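 active means mean activation across triplicate tests above the threshold derived from the earlier primary screen, cut at about 5.5% in these data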
hgDAF12 ag – confirmation of H. glycines DAF-12 agonists; shares compounds with hgDAF-12 ag; HEK293 GAL4-hgDAF12 luciferase reporter, agonist mode; percent of butyrate response; activation, % at 6.8 µM; hit rate 80% among 3,300;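 active means mean activation over triplicate wells above the hit cutoff derived from the earlier primary screen, cut at about 11% in these data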
LXR ag 2 – LXR-beta agonism as DAF-12 counter-screen | shares compounds with hgDAF-12 ag | HEK293 Gal4-LXR luciferase reporter, 24 h | activation, % at 6.8 µM | 3,300 tested, under 10 active | AID 743051;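 active means mean activation of the triplicate above a set limit carried over from the primary screen, none filed active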
Large screens that a line does not name were inactive (follow-up assays come after a bar, where shown). The list is not random: actives were taken first. Their share in the collection is about 4.1%.

COC(=O)C1=C(C)N(Cc2ccc(C(F)(F)F)cc2)C(=NCc2ccc(OC)cc2)NC1c1ccccc1C(F)(F)F (configuration not stated)	none (no result: DAX1 inh-2)
CC(=O)c1cccc(OCc2cc(C(=O)N3CCSCC3)no2)c1	hgDAF-12 ag 13.7, DAX1 inh-1 4.8 | DAX1 conf 6.6 | SF1 AF2mut Luc 6.3 | hgDAF12 ag 14.9 | LXR ag 2 inactive
COC(=O)[C@]12C[C@H](CC(=O)NCCc3ccccc3OC)C(=O)N(Cc3ccco3)C1=C[C@H](COCc1ccccc1)O[C@@H]2C	none (no result: DAX1 inh-2)
Cc1ccccc1OCCCN1CCC(C(O)(c2ccccc2)c2ccccc2)CC1	none (no result: DAX1 inh-2)
NC(=O)C1CC(=O)N(c2ccc(OCc3ccc(Cl)c(Cl)c3)cc2)C1 (configuration not stated)	hgDAF-12 ag 25, hcDAF12 agonist 5.8, DAX1 inh-1 10, DAX1 inh-2 4.5 | DAX1 conf 15 | SF1 AF2mut Luc 9.3 | hgDAF12 ag 16 | LXR ag 2 inactive
Cc1ccnc(NC(=O)c2oc3ccccc3c2C)c1	hgDAF-12 ag 22, ssDAF-12 act 3.0, hcDAF12 agonist 20, DAX1 inh-1 11 | DAX1 conf 9.2 | SF1 AF2mut Luc 3.7 | LXRb hcDAF ctr inactive | hcDAF12 ag 15 | hgDAF12 ag 20 | LXR ag 2 inactive
COc1ccc(NC(=O)c2noc3c2CCCCC3)cc1	hgDAF-12 ag 20, hcDAF12 agonist 5.7, DAX1 inh-1 4.5 | DAX1 conf 12 | SF1 AF2mut Luc 5.5 | hgDAF12 ag 18 | LXR ag 2 inactive
Cc1csc(NC(=O)c2oc3ccccc3c2C)n1	hgDAF-12 ag 19, ssDAF-12 act 2.1, hcDAF12 agonist 18, DAX1 inh-1 14 | DAX1 conf 13 | SF1 AF2mut Luc 8.0 | LXRb hcDAF ctr inactive | hcDAF12 ag 18 | hgDAF12 ag 17 | LXR ag 2 inactive
COc1ccc(-n2c(SCC(=O)Nc3ccc4cn[nH]c4c3)nnc2-c2ccccc2)cc1	none (no result: DAX1 inh-2)
CCOC(=O)c1c(C)nc(C)c(C(=O)OCC)c1-c1ccccc1	none (no result: hgDAF-12 ag, ssDAF-12 act, hcDAF12 agonist, DAX1 inh-1)
Cc1ccc(CSc2nnc(-c3ccccn3)n2Cc2cccs2)cc1	none (no result: DAX1 inh-2)
O=C(c1cc(-c2cccc(O)c2)on1)N1CCCCC1	hgDAF-12 ag 21.9, hcDAF12 agonist 6.9, DAX1 inh-1 8.8 | DAX1 conf 14.0 | SF1 AF2mut Luc 7.1 | LXRb hcDAF ctr inactive | hcDAF12 ag inactive | hgDAF12 ag 14.3 | LXR ag 2 inactive
O=C(Nc1ccc2c(c1)CCC2)C1CCN(c2c3c(nc4ncnn24)CCC3)CC1	none
O=c1oc2ccc3ccccc3c2cc1-c1nnc(-c2ccccc2)o1	none
COc1cccc(-c2nc3ccccc3s2)c1O	hgDAF-12 ag 25, ssDAF-12 act 3.5, hcDAF12 agonist 16, DAX1 inh-1 7.0 | DAX1 conf 18 | SF1 AF2mut Luc 8.4 | LXRb hcDAF ctr inactive | hcDAF12 ag 15 | hgDAF12 ag 21 | LXR ag 2 inactive
c1csc(-c2cn3ccc4ccccc4c3n2)c1	hgDAF-12 ag 17, ssDAF-12 act 2.5, hcDAF12 agonist 14, DAX1 inh-1 4.8 | DAX1 conf 8.3 | SF1 AF2mut Luc 5.4 | LXRb hcDAF ctr inactive | hcDAF12 ag 15 | hgDAF12 ag 18 | LXR ag 2 inactive
CC(=O)c1ccc(Nc2ccc(-c3ccccc3F)nn2)cc1	hgDAF-12 ag 18, DAX1 inh-1 4.7 | DAX1 conf 14 | SF1 AF2mut Luc 6.8 | hgDAF12 ag 19 | LXR ag 2 inactive
CCCCn1c(N)c(N(CC)C(=O)c2ccco2)c(=O)[nH]c1=O	none
CC(C)C(NC(=O)[C@H](Cc1ccc(O)cc1)NC(=O)OC(C)(C)C)P(=O)(O)OC(Cc1ccccc1)C(=O)O (some centres not stated)	none (no result: DAX1 inh-1, DAX1 inh-2)
O=C(Nc1ccc(N2CCCCCC2)cc1)c1ccc[nH]1	hgDAF-12 ag 15, hcDAF12 agonist 7.3, DAX1 inh-1 13 | DAX1 conf 9.4 | SF1 AF2mut Luc 5.8 | LXRb hcDAF ctr inactive | hcDAF12 ag 10.0 | hgDAF12 ag 17 | LXR ag 2 inactive
CCNC(=S)NNC(=O)c1cc(-c2ccc(OCC)cc2)nc2ccccc12	hgDAF-12 ag 16, ssDAF-12 act 1.3, hcDAF12 agonist 9.0, DAX1 inh-1 7.7 | DAX1 conf 17 | SF1 AF2mut Luc 8.6 | LXRb hcDAF ctr inactive | hcDAF12 ag 12 | hgDAF12 ag 25 | LXR ag 2 inactive
CC1(C)CC2CN(Cc3ccccc3)S(=O)(=O)N2C1 (configuration not stated)	none (no result: DAX1 inh-1, DAX1 inh-2)
CCOc1ccc(C(=O)CSc2nnc(SCc3ccc(Cl)cc3)s2)cc1	none (no result: DAX1 inh-2)
O=C(CC1CCCC1)N[C@H](C(=O)N1CCC[C@H]1C(=O)NC1CCCC1)c1ccccc1	none (no result: DAX1 inh-2)
Cc1c(NC(=O)C2CCCN(S(=O)(=O)c3c(C(C)C)cc(C(C)C)cc3C(C)C)C2)c(=O)n(-c2ccccc2)n1C (configuration not stated)	none (no result: DAX1 inh-2)
CC/C(=N\NC(=O)c1ccoc1C)c1ccc(C)o1	hgDAF-12 ag 22.8, ssDAF-12 act 2.1, hcDAF12 agonist 9.2, DAX1 inh-1 7.1 | DAX1 conf inactive | SF1 AF2mut Luc inactive | LXRb hcDAF ctr inactive | hcDAF12 ag inactive | hgDAF12 ag inactive | LXR ag 2 inactive
COc1cccc(N=c2oc3ccc(OC)cc3cc2-c2nc3ccccc3[nH]2)c1	hgDAF-12 ag 16.1, ssDAF-12 act 3.6, hcDAF12 agonist 15.4, DAX1 inh-1 4.7 | DAX1 conf inactive | SF1 AF2mut Luc inactive | LXRb hcDAF ctr inactive | hcDAF12 ag 6.3 | hgDAF12 ag inactive | LXR ag 2 inactive
CCc1nnc(NC(=O)c2sc3nc4c(cc3c2N)CCCCC4)s1	hgDAF-12 ag 16, hcDAF12 agonist 6.7, DAX1 inh-1 5.0 | DAX1 conf 12 | SF1 AF2mut Luc 7.8 | LXRb hcDAF ctr inactive | hcDAF12 ag 6.5 | hgDAF12 ag 14 | LXR ag 2 inactive
O=C(CSc1nnc(-c2cccnc2)n1-c1ccc(Cl)cc1)Nc1cccc2ccccc12	none (no result: DAX1 inh-2)
